Results: PubChem BioAssay (NCI)
Compounds without any hit were thinned out: in the full panel of roughly 83,000, 20% have a hit.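 Note: values are percent growth. 100 is the growth of untreated cells, values between 100 and 0 indicate rising inhibition; between -100 and 0 indicates cell death.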 Activity calls are given as the source filed them. Rule for the calls: active = growth percent below 10; inactive = the rest.

Columns and labels:
Assay in all cases: NCI-60 one-dose screen, 48 h (100 = growth as untreated, 0 = no growth, -100 = all killed)
Conditions in all cases: 10 µM unless noted
[1] = test system: BT-549 breast
[2] = test system: MDA-MB-435 melanoma
[3] = test system: SW-620 colon
[4] = test system: MCF7 breast
[5] = test system: HCT-116 colon
[6] = test system: KM12 colon
[7] = test system: HCC-2998 colon

Measured: growth

NS(=O)(=O)c1ccc(NC2=C(Cl)C(=O)c3ccccc3C2=O)cc1
inactive: [1] 84.4% | [2] 124% | [3] 95% | [4] 72.8% | [5] 65% | [6] 123%

CCOC(=O)c1c(C)c(C(=O)OCC)n(C)c1C
inactive: [1] 91.5% | [2] 101% | [3] 94.5% | [4] 127% | [5] 97.9% | [7] 110% | [6] 112%

COc1cccc2c1C(=O)c1c(O)c3c(c(O)c1C2=O)C[C@@](O)(/C(C)=N/NC(=O)c1cccc([N+](=O)[O-])c1)C[C@@H]3OC1CC(N)C(O)C(C)O1 (some centres undefined)
active: [1] -14.9% | [2] -34.3% | [3] -43.5% | [4] -8.97% | [5] -53.8% | [7] -58.2% | [6] -39.2%

CCC(C)CC(C)C(=O)c1c(O)ccn(O)c1=O (centres undefined)
inactive: [1] 35.6% | [2] 46.8% | [3] 25% | [4] 18.9% | [5] 22.7% | [7] 89.7% | [6] 34.2%

O=C(/C(=C/c1ccc([N+](=O)[O-])cc1)c1ccccc1)c1ccccc1
inactive: [1] 15.5% | [2] 10.9% | [3] 11.7% | [4] 26.4% | [6] 19.6%
active: [5] 6.38%

CCOC(=O)c1cc(-c2cccnc2)nc2c(Cl)cc(Cl)cc12
inactive: [1] 109% | [2] 95% | [3] 103% | [4] 90.5% | [5] 56.4% | [7] 98.1% | [6] 102%

NC(N)=N/N=C(/c1ccccc1)c1ccc(Cl)cc1
inactive: [1] 70.2% | [3] 47.6% | [4] 11.3% | [5] 24.9% | [6] 28.3%
active: [2] -54.4%

COC(=O)[C@]1(C(C)C)N[C@H](c2cn(-c3ccccc3)nc2-c2ccccc2)[C@@H]2C(=O)N(c3ccc(Cl)cc3)C(=O)[C@@H]21
inactive: [1] 86.7% | [2] 105% | [3] 99.4% | [4] 96.6% | [5] 89.8% | [7] 109% | [6] 95.3%

Cc1cc2c(C#N)n3c(c2cc1C)C(=O)C(c1ccccc1)Oc1ccccc1-3 (centres undefined)
inactive: [1] 17% | [3] 47.3% | [4] 68.2% | [5] 12.8% | [6] 15.2%
active: [2] 0.71%

COc1cc2c(cc1OC)C1CCN3C(=O)CCC3N1CC2 (centres undefined)
inactive: [1] 107% | [2] 113% | [3] 106% | [4] 103% | [5] 109% | [7] 101% | [6] 109%

COc1ccc(C(=O)C(C)Br)cc1OC (centres undefined)
inactive: [1] 94.3% | [2] 87.4% | [3] 40.8% | [4] 84.4% | [5] 52.2% | [7] 101% | [6] 93.3%

O=C(Nc1nc(-c2ccc(Cl)cc2)cs1)c1cc(O)c(O)c(O)c1
inactive: [1] 24.6% | [2] 41% | [3] 25.3% | [4] 28.3% | [5] 17.7% | [6] 51.3%

CC12CCC3C(CCC4CC(=O)/C(=C\O)CC43C)C1CCC(=O)O2 (centres undefined)
inactive: [1] 112% | [2] 110% | [3] 110% | [4] 102% | [5] 100% | [7] 101% | [6] 115%

Nc1nc(SCC2(CCl)COC2)c2[nH]cnc2n1
inactive: [1] 91.2% | [2] 107% | [3] 99.8% | [4] 86.4% | [5] 105% | [7] 97.7% | [6] 108%

Cn1cc(-c2csc(-c3c[nH]c4ncccc34)n2)c2cc(Br)cnc21
inactive: [1] 45.5% | [2] 33.8% | [3] 39.2% | [4] 35% | [7] 64.2% | [6] 63.1%
active: [5] 5.99%

Cc1c(NCc2nnc3n(Cc4ccccc4)c(=O)c4c5c(sc4n23)CCCC5)c(=O)n(-c2ccccc2)n1C
inactive: [1] 91.7% | [2] 73.5% | [3] 103% | [4] 85.1% | [5] 88.1% | [6] 98.8%

CCOc1cc(-c2ccc[nH]2)[nH]c1/C=C1\N=C(C)C(C(=O)OC)=C1C
active: [1] -43.3% | [2] -70.8% | [3] -72.9% | [4] -91.3% | [5] -60.2% | [7] -87% | [6] -85.3%

O=C(Oc1ccc[nH]c1=O)c1cccc(Cl)c1
inactive: [1] 88.4% | [2] 108% | [3] 115% | [4] 93.9% | [5] 88.5% | [7] 106% | [6] 104%

Cc1cc([N+](=O)[O-])c(C)cc1C(=O)O
inactive: [1] 92.5% | [2] 102% | [3] 108% | [4] 97.6% | [5] 102% | [7] 109% | [6] 102%

C/C(=N/N=C(N)N)c1ccc(N)cc1
inactive: [1] 70.1% | [2] 49% | [3] 97% | [4] 81.3% | [5] 103% | [6] 96%

O=C1/C(=C/c2ccc3cccc(Cl)c3n2)SC(=S)N1CCc1ccc(O)cc1
inactive: [1] 95.2% | [2] 85.5% | [3] 95% | [4] 86.3% | [7] 118% | [6] 84.8%

CC(=O)Oc1ccc(C23c4ccccc4C2(OC(C)=O)c2cc(OC(C)=O)ccc23)cc1 (centres undefined)
inactive: [1] 106% | [2] 97.9% | [3] 80.3% | [4] 49.5% | [7] 59.2% | [6] 46.2%

O=C(OC[C@H]1O[C@H](OC(=O)c2cc(O)c(O)c(OC(=O)c3cc(O)c(O)c(O)c3)c2)[C@H](OC(=O)c2cc(O)c(O)c(OC(=O)c3cc(O)c(O)c(O)c3)c2)[C@@H](OC(=O)c2cc(O)c(O)c(OC(=O)c3cc(O)c(O)c(O)c3)c2)[C@@H]1OC(=O)c1cc(O)c(O)c(OC(=O)c2cc(O)c(O)c(O)c2)c1)c1cc(O)c(O)c(OC(=O)c2cc(O)c(O)c(O)c2)c1
active: [2] 8.23% | [7] 1.77%
inactive: [1] 47.4% | [3] 47.5% | [5] 11.5% | [6] 21.8%

Cc1ccsc1/C=C/C1=NCCCN1C
inactive: [1] 102% | [2] 103% | [3] 105% | [5] 103% | [7] 102% | [6] 114%

CCOc1cccc(C2CC(=O)Nc3cc4c(cc32)OCO4)c1 (centres undefined)
inactive: [1] 82.4% | [2] 29.2% | [3] 84.2% | [4] 82.8% | [7] 86.4% | [6] 72.3%

CC[C@H](C)C(=O)O[C@H]1C[C@@H](C)C=C2C=C[C@H](C)[C@H](CC[C@@H]3C[C@@H](O)CC(=O)O3)[C@H]21
inactive: [1] 82.4% | [2] 87.8% | [3] 99.2% | [5] 51.7% | [7] 97.5% | [6] 109%

Clc1ccccc1[C@@H]1C[C@@H]2Cc3cc(Br)c4ccccc4c3N1O2
active: [2] -32%
inactive: [1] 50.1% | [3] 16.6% | [4] 12.7% | [7] 56.4% | [6] 33.5%

COC(=O)C[C@@H]1CC=CC(=O)/C1=C(O)/C=C/c1ccccc1
active: [1] -36.3% | [2] -32.1% | [3] -81.7% | [4] -3.08% | [7] -95.1% | [6] -76.3%

NC(=O)c1ncn([C@@H]2O[C@H](CO)[C@@H](O)[C@H]2O)n1
inactive: [1] 105% | [2] 101% | [3] 71.5% | [5] 89.6% | [7] 87.6% | [6] 100%

CN1COc2ccc3ccccc3c2C1
inactive: [1] 98.1% | [2] 106% | [3] 99.7% | [4] 91.8% | [7] 93% | [6] 105%

c1coc([C@@H]2C[C@@H]3Cc4ccc5ccccc5c4N2O3)c1
inactive: [1] 105% | [2] 103% | [3] 103% | [4] 84.6% | [7] 107% | [6] 107%

CCCCCCCCCCC[C@@H](C[C@H]1OC(=O)[C@H]1CCCCCC)OC(=O)[C@@H](CC(C)C)NC=O
inactive: [1] 31.6% | [2] 69% | [3] 77.6% | [5] 34% | [7] 55.1% | [6] 53%

O=Cc1c[nH]c2ccc(NC(=O)OCc3ccccc3)cc12
inactive: [1] 21.4% | [2] 115% | [3] 121% | [4] 100% | [7] 96.2% | [6] 123%

COc1ccc2c(c1)nc(N)c1c3cc(C)c(C)cc3cn21
inactive: [1] 94.5% | [3] 41.9% | [4] 16.3% | [7] 85.9% | [6] 46.8%
active: [2] -18%

COc1cc([C@@H]2c3cc4c(cc3C(O[C@@H]3O[C@@H]5CO[C@@H](c6cccs6)OC5[C@H](O)[C@H]3O)C3COC(=O)[C@@H]32)OCO4)cc(OC)c1O (some centres undefined)
active: [1] -20.3% | [2] -21.1% | [3] -8.91% | [5] -56.7% | [7] -76.4% | [6] -45.9%

CSc1nc2c(c(=O)n1C)C(c1ccccc1)C1=C(N2)/C(=C/c2ccccc2)CCC1 (centres undefined)
active: [2] 4.1%
inactive: [1] 37.9% | [3] 47.1% | [4] 56.7% | [7] 71.4% | [6] 71.4%
